Assay results: PMC5540273 (PLoS ONE, 2017)

Test system: T1, VEGFR2
T1 construct: gene KDR
Details: concentration: 1 μM, replicates: in singlicate; n = 1
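Note: KINOMEscan kinase panel screen.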

Compound | %Inh [%]
CC(C)(C)OC(=O)NC1CCCN(c2cc(-c3ccc4c(N)n[nH]c4c3)nc(N)n2)C1 (stereo not shown) [GSK2286096] | 0
Fc1cccc(COc2ccc(Nc3ncnc4sc(-c5ccc[nH]5)cc34)cc2Cl)c1 [GW707818] | 8
COc1cc2c(Nc3cccc(NC(=O)c4ccccc4)c3)ncnc2cc1OCCCN1CCOCC1 [GSK223810] | 28
O=C(c1ccc(-c2cc(-c3c[nH]nc3-c3ccccn3)ccn2)cc1)N1CCCC1 [GW792479] | 0
Cc1ccc(C)c(NC(=O)NCCNc2ccnc(Nc3ccc(F)cc3)n2)c1 [GSK1379878] | 0
CC(=O)Nc1n[nH]c2ncc(-c3ccccc3)cc12 [SB-548492] | 18
Cl.Cn1ccc(-c2cccc(Nc3ccnc4cc(-c5nccs5)ccc34)c2)n1 [GW525701] | 0
O=C(CCO)NCCn1ccc2ncnc(Nc3ccc(Oc4cccc(C(F)(F)F)c4)c(Cl)c3)c21 | 0
O=C(Nc1n[nH]c2nc(-c3ccco3)c(Br)cc12)c1ccc(CN2CCCC2)cc1.O=C(O)[C@H](O)[C@@H](O)C(=O)O [SB-742352] | 48
Oc1ccc2ncnc(Nc3ccc(OCc4ccccc4)cc3)c2c1 [GI262866] | 0
NC(=O)c1sc(-n2cnc3ccccc32)cc1OCc1ccccc1F [GSK1024306] | 6
Fc1cccc(COc2ccc(Nc3ncnc4nn5ccccc5c34)cc2Cl)c1 [GW689066] | 0
O=c1cc(N2CCOCC2)nc2n(Cc3cccc(Cl)c3)ccn12 [GSK2296823] | 6
Fc1cccc(COc2ccc(Nc3ncnc4cc[nH]c34)cc2Cl)c1 | 16
C[C@@H]1CCN(C(=O)CO)C[C@@H]1N(C)c1ncnc2[nH]ccc12 | 0
FC(F)(F)c1ccc(-c2nn3ncccc3c2-c2ccnc(Nc3cccc(C(F)(F)F)c3)n2)cc1 [GW828205] | 0
CSc1nn2c(=O)cc(N3CCOCC3)nc2n1Cc1cccc(Cl)c1Cl [GSK2347225] | 0

Compound | %Inh [%]
Cl.c1ccc(Cn2ccc3cc(Nc4ncnc5ccccc45)ccc32)cc1 [GW275568] | 16
CCCc1ccc(S(=O)(=O)NC2CCN(c3ccnc(Nc4ccc(OC)cc4)n3)C2)cc1 (stereo not shown) [GSK1379737] | 0
CCn1c(-c2ccncc2)nc2cnccc21 [SB-735216] | 24
Nc1nc(-c2ccc3c(N)n[nH]c3c2)cc(N2CCCCC2)n1 [GSK2228768] | 0
COC(=O)c1cccc(NC(=O)NCCNc2ccnc(Nc3ccc(F)cc3)n2)c1 [GSK1379883] | 5
CC(C)(C)c1ccc(-n2cnc3c(N)ncnc32)cc1 [SKF-97263] | 11
Cc1cc(N2CCC(NS(=O)(=O)c3ccc(F)cc3)CC2)nc(Nc2cccc(C#N)c2)n1.O=C(O)C(F)(F)F [GSK1653537] | 0
CCC(CC)(CC)n1cnc2c(N)ncnc21 [SKF-97620] | 13
OCCOCCn1ccc2ncnc(Nc3ccc(Oc4cccc(Cl)c4)c(Cl)c3)c21 | 0
COc1ccc(Nc2nccc(N3CCC(NC(=O)c4cccc(NC(C)=O)c4)C3)n2)cc1 (stereo not shown) [GSK1379732] | 0
Cc1ccc(O)cc1Nc1cc(C(F)(F)F)nc2ccc(-c3ccncc3)cc12 [GW630823] | 0
Cn1ccc2ncnc(Nc3ccc(Oc4cccc(Cl)c4)c(Cl)c3)c21 | 0
Clc1cc(Nc2ncnc3cc[nH]c23)ccc1OCc1ccccn1 | 6
O=C(NCCCN1CCCC1=O)c1cnc(NCc2cc(Cl)ccc2Cl)nc1NC1CCNCC1 | 0
COc1ccc(Nc2nccc(N3CCC(NC(=O)Nc4ccc5c(c4)OCO5)C3)n2)cc1 (stereo not shown) [GSK1379745] | 0
Fc1ccc(Nc2nccc(-c3c(-c4ccc(Cl)cc4)nn4ncccc34)n2)cc1F [GW829058] | 25
C[C@H]1CC[C@@H](C(=O)Nc2ccccc2)CN1c1cc(-c2ccc3c(N)n[nH]c3c2)nc(N)n1 [GSK2283293] | 0
